Unmarked numbers belong to inactive results. Inconclusive results are not listed. Active and inactive are the calls of the source. Calls follow the shape of the dose curve; as a rule, active = well fitted curve in the direction sought with a large enough effect; inconclusive = small, poorly fitted or top-dose-only effect, or another doubt; inactive = no such curve, though single readings can be large; an effect the other way counts as inactive or inconclusive.

Test [1] is described as follows: Cell Viability - H-4-II-E (AID 543).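 Also: cells exposed to compound for 40 hours; % is scaled to controls: 0 for no effect and ±100 for the full control effect; nearly all actives have a fitted effect of over 35% in size.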 In outline: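 Rat hepatoma H-4-II-E cells, 1500 per well, treated 40 h at 37 °C in complete medium. Cellular ATP read by CellTiter-Glo luminescence; AC50 from Hill fits of concentration-response.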
A short description of test [2]: Cell Viability - SH-SY5Y (AID 544).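 Also: cells exposed to compound for 40 hours; nearly all actives have a fitted effect of over 55% in size.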 To be noted: SH-SY5Y neuroblastoma cell viability; viability change, negative = cytotoxic: at 92.2 µM (top of the series). In outline: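 SH-SY5Y human neuroblastoma cells (1500/well) incubated 5 h, then compound-treated 40 h at 37 °C in complete medium. Viability read as intracellular ATP by CellTiter-Glo luminescence after 20 min; AC50 from Hill-equation fits of qHTS concentration-response.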

Test [3] is described as follows: Cell Viability - Renal Proximal Tubule (AID 545).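 Also: cells exposed to compound for 40 hours; nearly all actives have a fitted effect of over 40% in size.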 The procedure, abridged:
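Primary rat renal proximal tubule cells (1000/well) were treated with compounds for 40 hr at 37 °C in complete medium. Intracellular ATP was measured by CellTiter-Glo luminescence, and AC50 values came from Hill-equation fits of concentration-response data.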

Test [4] can be described thus: Cell Viability - Mesenchymal (AID 546).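 Also: cells exposed to compound for 40 hours before reading.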 In outline: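 Normal human renal glomerulus-derived kidney mesenchymal cells, 1000 per well in complete medium, were treated with compounds for 40 hr at 37 °C. Viability was read as intracellular ATP by CellTiter-Glo luminescence; AC50 values came from Hill-equation fits of qHTS concentration-response data.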
A short description of test [5]: Cellular Toxicity (caspase-3) HepG2 (AID 654).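 Also: cells exposed to compound for 16 hours before reading; 0% = DMSO alone and 100% = caspase signal from 100 µM tamoxifen.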 The procedure, abridged:
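HepG2 cells (1500/well) were treated 16 h at 37 °C in complete medium, then caspase 3/7 activity was read by Caspase-Glo luminescence. Data were normalized to DMSO and 100 uM tamoxifen; AC50 came from Hill-equation fits of qHTS concentration-response.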

A short description of test [6]: Cellular Toxicity (caspase-3) Jurkat (AID 655).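 Also: cells exposed to compound for 16 h at 37 °C before reading.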 To be noted: Jurkat caspase-3 activation, luminescence; caspase-3 activation: at 92.2 µM (top of the series), DMSO = 0%, tamoxifen = 100%. The procedure, abridged:
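Jurkat cells (5000/well) in complete medium were treated with compounds for 16 hr at 37 °C, then Caspase-Glo 3/7 luminescence was read after 20 min at room temperature. Data normalized to DMSO (basal) and 100 uM tamoxifen (100%); AC50 from Hill fit.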

A short description of test [7]: Cellular Toxicity (caspase-3) HUV-EC-C (AID 656). The procedure, abridged: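 HUV-EC-C endothelial cells, 1000/well, were pre-incubated 5 hr at 37°C, then exposed to compounds for 16 hr at 37°C. Caspase-Glo 3/7 luminescence was read after 20 min at room temperature. AC50 came from Hill fits, normalized to DMSO and 100 uM tamoxifen.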
Test [8] in a line: Cellular Toxicity (caspase-3) SHSY5Y (AID 657). In outline: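 SH-SY5Y human neuroblastoma cells (1500/well) were treated with compounds for 16 h at 37 °C, then Caspase-Glo 3/7 luminescence was read after 1 h at room temperature. Data normalized to DMSO and 10 uM staurosporine; AC50 from Hill fits.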
A short description of test [9]: Cellular Toxicity (caspase-3) BJ (AID 658).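 Also: 0% = DMSO basal and 100% = 10 µM staurosporine.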 In outline:
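Luminescent aminoluciferin-substrate cleavage reports caspase 3/7 activity in normal human BJ fibroblasts after 16 hr compound exposure at 37 °C. Normalized to DMSO (basal) and 10 uM staurosporine (100%); AC50 from Hill fit of concentration-response.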

A short description of test [10]: Cellular Toxicity (caspase-3) MRC-5 (AID 659).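 Also: 0% = DMSO basal and 100% = 10 µM staurosporine.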 The procedure, abridged:
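Luminescence from caspase-cleaved aminoluciferin substrate (Caspase-Glo 3/7, 1 hr RT) reports caspase 3/7 activity in MRC-5 lung fibroblasts after 16 hr compound exposure. Normalized to DMSO basal and 10 uM staurosporine as 100%; AC50 from Hill fits.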

Test [11] is described as follows: Cellular Toxicity (caspase-3) Mesangial (AID 660).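 Also: cells exposed to compound for 16 h before the caspase read.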 The settings on record: mesangial cells, normalized: DMSO 0%, 100 µM tamoxifen 100%; at 91.7 µM (top of the series). In outline: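 Human renal glomerular mesangial cells, 1000/well, 5 h at 37 C before 16 h compound treatment. Caspase-Glo 3/7 luminescence after 20 min; normalized to DMSO and 100 uM tamoxifen, AC50 from Hill fit.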

The nature of test [12]: Cellular Toxicity (caspase-3) SK-N-SH (AID 661).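 Also: 0% = DMSO basal and 100% = 10 µM staurosporine.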 The procedure, abridged:
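Human SK-N-SH neuroblastoma cells, 1500/well, were exposed to compounds for 16 hours at 37 °C. Caspase-Glo 3/7 luminescence was normalized to DMSO (basal) and 10 uM staurosporine (100%), and AC50 came from a Hill fit.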

The nature of test [13]: Cellular Toxicity (caspase-3) H-4-II-E (AID 663).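 Also: cells exposed to compound for 16 hr before readout.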 To be noted: H-4-II-E rat hepatoma, scaled: DMSO 0%, 100 µM tamoxifen 100%; at 92.2 µM (top of the series). In outline:
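Luminescence from caspase-cleaved aminoluciferin substrate, read 20 min after reagent addition, reports caspase 3/7 activation in rat H-4-II-E cells after 16 hr compound exposure. Normalized to DMSO (basal) and 100 uM tamoxifen (100%); AC50 from Hill fits.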

A short description of test [14]: Cellular Toxicity (caspase-3) Hek293 (AID 664).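 Also: cells exposed to compound for 16 h at 37 °C before readout.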 The settings on record: HEK293 caspase-3 activation, DMSO = 0%, 100 µM tamoxifen = 100%; at 92.2 µM (top of the series). The procedure, abridged: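 HEK293 cells in complete medium treated 16 h at 37 °C, then Caspase-Glo 3/7 luminescence read after 20 min at room temperature. Normalized to DMSO and 100 uM tamoxifen; AC50 from Hill fit of concentration-response.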

Test [15] is described as follows: Cellular Toxicity (caspase-3) N2a (AID 665).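 Also: compound exposure lasted 16 h at 37 °C before readout.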 The procedure, abridged:
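Mouse N2a neuroblastoma cells, 1500 per well, treated 16 h at 37 °C in complete medium; caspase-3/7 activity by Caspase-Glo luminescence after 1 h. Normalized to DMSO and 10 uM staurosporine; AC50 from Hill fits.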

Test [16] can be described thus: Cellular Toxicity (caspase-3) NIH 3T3 (AID 666).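 Also: 0% = DMSO basal and 100% = 100 µM tamoxifen stimulation.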 In outline:
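Mouse NIH 3T3 fibroblasts (1000/well) treated 16 h at 37 C; caspase-3/7 activity measured by Caspase-Glo 3/7 luminescence after 20 min. Normalized to DMSO and 100 uM tamoxifen; AC50 from Hill fits.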

Test [17] can be described thus: Cellular Toxicity (caspase-3) Renal Proximal Tubule (AID 667).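 Also: cells exposed to compound for 16 hours at 37 °C before detection; 0% = DMSO basal and 100% = 10 µM staurosporine.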 To be noted: Potency: caspase-3 activation. In outline:
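Primary rat proximal tubule cells, 1000/well, 5 h plating at 37 °C, then compound 16 h at 37 °C. Caspase-Glo 3/7 reagent, 1 h RT, luminescence. Normalized to DMSO (basal) and 10 uM staurosporine (100%); Hill-fit AC50.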

In test [18] the target is Cytochrome P450 3A4 (Homo sapiens) (UniProt P08684). Nature of the test: qHTS Assay for Inhibitors and Substrates of Cytochrome P450 3A4 (AID 884). Also: % is scaled to controls: 0 for no effect and ±100 for the full control effect; nearly all actives have a fitted effect of over 50% in size. In outline: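 20 nM human CYP3A4 with 25 uM Luciferin-PPXE (at KM) in 200 mM KPO4, preincubated 10 min with compound; NADPH regeneration started a 60 min RT reaction. Luciferin detected by luminescence, normalized to 57 uM ketoconazole as full inhibition.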
(In general: In qHTS, concentration-response curves come from the screen itself.)

The nature of test [19]: Cell Viability - LYMP2-001 (AID 921).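 Also: 0% = DMSO only and full inhibition = tetraoctylammonium bromide control wells; nearly all actives have a fitted effect of over 70% in size.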 The procedure, abridged: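 Human lymphoblastoid cells (Coriell), 2500 per well, were preincubated 5 hr at 37 C, then exposed to compounds in complete medium for 24 hr at 37 C. Cellular ATP was read by CellTiter-Glo luminescence; AC50 from Hill fits of concentration-response data.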
Test [20] has as its target Cytochrome P450 3A4 (Homo sapiens) (UniProt P08684). As to the kind of experiment: qHTS Assay for Activators of Cytochrome P450 3A4 (AID 885). Also: nearly all actives have a fitted effect of over 65% in size. In outline:
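Quantitative HTS format: compounds preincubated with 20nM human CYP3A4 and Luciferin-PPXE substrate at KM, reaction started by NADPH regeneration, stopped after 60 min, luciferase luminescence read 20 min later.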

Chain of Cytochrome P450 3A4 (Homo sapiens) (P08684 whole entry, looked up): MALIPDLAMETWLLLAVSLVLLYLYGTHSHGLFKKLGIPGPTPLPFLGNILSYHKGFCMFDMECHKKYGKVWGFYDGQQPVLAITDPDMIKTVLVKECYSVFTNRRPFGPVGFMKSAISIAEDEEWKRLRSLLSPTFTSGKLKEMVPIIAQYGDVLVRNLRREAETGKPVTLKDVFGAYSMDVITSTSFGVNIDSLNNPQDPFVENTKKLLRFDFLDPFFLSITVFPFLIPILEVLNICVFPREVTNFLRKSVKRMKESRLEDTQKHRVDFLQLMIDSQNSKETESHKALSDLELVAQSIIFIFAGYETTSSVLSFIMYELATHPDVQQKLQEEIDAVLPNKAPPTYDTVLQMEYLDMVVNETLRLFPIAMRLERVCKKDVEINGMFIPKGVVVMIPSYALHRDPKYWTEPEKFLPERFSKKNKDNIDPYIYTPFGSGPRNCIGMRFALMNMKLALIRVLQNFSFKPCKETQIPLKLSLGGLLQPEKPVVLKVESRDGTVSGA

As to `Nc1nc2ccccc2[nH]1`, the Potency result in test [1], in test [2], in test [3], in test [4], in test [5] and in test [17] was “inactive” throughout. The Potency entry in test [18] and in test [19] was “inactive” each time. Moreover, the caspase-3 activation in test [6] was 10.5%; in test [11] it was -0.927%; in test [13], -0.868%; in [14], 0.0156%. Further, the compound was called inactive in test [7], in [8], in test [9], in test [10], in test [12] and in test [15]. Besides, the call in test [16] was inactive.
Turning to `CC(=O)c1ccccc1[N+](=O)[O-]`, the Potency entry in test [1], in test [2], in [3], in test [4], in test [5] and in test [17] was “inactive” in each case. Also, the Potency entry in test [18] and in test [19] was “inactive” in each case. Further, the caspase-3 activation in [6] is 0.506%; in [11], -0.0773%; in test [13], 0.797%; in test [14], 1.17%. Also, the call in test [7], in test [8], in test [9], in test [10], in [12] and in test [15] was inactive. Also, in [16], the result was inactive.
On to `Nc1cc([N+](=O)[O-])ccc1C(=O)O`, for which the Potency entry in test [1], in [2], in test [3], in test [4], in test [5] and in [17] was “inactive” in each case. The Potency result in test [19] was “inactive”. For the same compound, the caspase-3 activation in test [6] was -2.73%; in test [11], -0.673%; in test [13], -1.05%; in [14], -2.97%. The compound was classed as inactive in test [7], in test [8], in test [9], in test [10], in test [12] and in [15]. Also, the result in test [16] and in test [20] was inactive.
For `O=c1[nH][nH]c(=O)c2cc([N+](=O)[O-])ccc12`, the Potency result in test [1], in [2], in test [3], in test [4], in [5] and in [17] was “inactive” throughout. Further, the Potency result in test [18] and in [19] was “inactive” throughout. For the same compound, the caspase-3 activation was -0.126% in test [6], -0.0154% in test [11], -0.659% in test [13] and 4.2% in test [14]. The outcome in test [7], in test [8], in test [9], in test [10], in test [12] and in [15] was inactive. Further, the compound was called inactive in test [16].
Regarding `ICCc1ccccc1`, the Potency result in test [1], in [3], in test [4], in test [5], in [17] and in test [18] was “inactive” in each case. Also, the Potency result in test [19] was “inactive”. For the same compound, the viability change, negative = cytotoxic in [2] was -96.6% (active). Also, the caspase-3 activation in [6] was 0.274%; in [11] it was 0.262%; in [13] it was 0.877%; in test [14], 3.13%. Moreover, the compound was called inactive in [7], in [8], in [9], in [10], in [12] and in [15]. Moreover, the result in test [16] was inactive.
Regarding `CC/C=C/C#N`, the Potency entry in [1], in [2], in test [3], in [4], in test [5] and in [17] was “inactive” throughout. The Potency result in test [18] and in [19] was “inactive” in each case. The caspase-3 activation was -0.0351% in test [6], -0.969% in test [11], 0.211% in [13] and 1.85% in test [14]. For the same compound, the compound was classed as inactive in test [7], in [8], in [9], in [10], in test [12] and in test [15]. Besides, in test [16], the compound was called inactive.

For the origin of these results see PubChem BioAssay (NCATS).
